Rpn11 block = Rpn11 (PSMD14) deubiquitinase inhibitors, primary screen, biochemical, fluorescence polarization, uHTS. 26S proteasome non-ATPase regulatory subunit 14 (Homo sapiens), O00487. human 26S proteasome, Ub4-pepOG fluorescence polarization; 20S core pre-blocked with epoxomicin. inhibition, % at 20 µM. 360,000 compounds, 0.59% hits. AID 588493, 2011;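 active = inhibition at 20 µM, scaled to each plate's controls, above about 33%, limit read from the data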
GRIN3A LBD mod = binders of NR3A ligand-binding domain, primary screen, biophysical, differential scanning fluorimetry, uHTS. NR3A LBD differential scanning fluorimetry, Tm shift; 0% = protein alone, 100% = glycine-bound protein. Tm shift relative to glycine control, % at 25 µM. 340,000 compounds, 2.5% hits. AID 1259313, 2017;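 active = melting temperature shift of at least 10% of the positive control shift, at one fixed dose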
dFosB activator = activators of delta FosB homodimer, primary screen, biochemical, fluorescence polarization, TAMRA-CDK5 oligo, single point | Protein FosB (Mus musculus), P13346 | purified delta FosB; percent of positive-control signal above neutral wells | activation, % at 25 µM | 340,000 compounds, 0.99% hits | AID 493131, 2011;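 active = mean activation above about 17%, with every replicate also reaching it, limit read from the data, passing the limit was not always enough; inconclusive = only one of the two conditions met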
TPT1 inh = Candida albicans TPT1 enzyme inhibitors, primary screen, biochemical, fluorescence polarization. AID 1962, 2009. 300,000 compounds, 0.81% hits. recombinant caTPT1, FP RNA substrate dephosphorylation. tRNA 2'-phosphotransferase TPT1 (Candida albicans SC5314). inhibition, % at 5 µM;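 active = inhibition above the mean of all tested compounds plus 3 SD, set per screening campaign, cut at about 24% in these data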
ZTA DNA inh = counter-screen for EBNA-1 inhibitors: inhibitors of Epstein-Barr virus ZTA; ZTA-DNA binding, fluorescence polarization; 320,000 compounds, 0.15% hits; inhibition, % at 11 µM; P03206; in the data active = inhibition above about 33%
Target sequence (P03206 whole entry, looked up): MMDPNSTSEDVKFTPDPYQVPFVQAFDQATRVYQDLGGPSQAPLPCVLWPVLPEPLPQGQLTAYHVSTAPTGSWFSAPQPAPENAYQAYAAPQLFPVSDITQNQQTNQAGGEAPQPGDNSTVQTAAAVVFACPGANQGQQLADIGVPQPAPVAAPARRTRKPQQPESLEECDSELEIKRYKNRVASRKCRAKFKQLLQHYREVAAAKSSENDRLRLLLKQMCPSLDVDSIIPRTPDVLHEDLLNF
EBNA-1 inhibitor = EBNA-1 DNA-binding inhibitors, primary screen, biochemical, fluorescence polarization. inhibition, % at 14.8 µM. 300,000 compounds, 0.34% hits; in the data active = inhibition above about 28%
Numbers stand for hits; 0 = inactive; ? = inconclusive; - = no result shown. This is a sample that favours compounds with a hit; in the whole collection about 4.5% have one here.

SMILES	Rpn11 block	GRIN3A LBD mod	dFosB activator	TPT1 inh	ZTA DNA inh	EBNA-1 inhibitor
CC(=O)Nc1cc(-c2cccc(F)c2)cn2c(-c3ccc(F)c(Cl)c3)cnc12	0	-	-	-	-	-
Cc1ccc(/C=C2/CNC/C(=C/c3ccc(C)cc3)C2=O)cc1	0	30.8	0	-	-	-
Oc1ccc(C[C@@H]2CNC(=S)N2CCc2cc(C(F)(F)F)cc(C(F)(F)F)c2)cc1	0	34	0	0	0	0
CC(=O)Nc1ccc(C2CC(c3ccc(Cl)cc3)=NN2c2ccccc2)cc1 (stereo unspecified)	0	14.9	0	0	0	0
COCCn1c(C)cc(C(=O)CN2C(=O)NC3(CCCCCC3)C2=O)c1C	0	0	0	-	0	-
O=C(Nc1ccc(Cl)c([N+](=O)[O-])c1)C(Sc1ccccc1)c1ccccc1 (stereo unspecified)	0	28	0	0	0	0
CC(=O)c1ccc(OC(=O)CCc2ccccc2)cc1	0	0	0	0	0	0
COc1ccc(-n2c(SCC(=O)N(C)C3CCS(=O)(=O)C3)nc3ccc(O)cc3c2=O)cc1OC (stereo unspecified)	0	13.6	0	-	-	-
Cc1cccc(NC(=O)CN2CCN(C(=O)CNC(=O)c3ccc(-c4ccccc4)cc3)CC2)c1C	0	-	-	-	-	-
CCOC(=O)C1=CCN(S(=O)(=O)c2ccccc2C)C1c1cccc(C)c1 (stereo unspecified)	0	-	-	-	-	-
O=C(Nc1nc(-c2ccccc2)c(C(=O)c2ccccc2)s1)c1ccc(S(=O)(=O)N2CCCC2)cc1	0	14.4	0	0	0	0
O=C(NCCC1=CCCCC1)C(=O)NCC(c1ccco1)N1CCN(c2ccc(F)cc2)CC1 (stereo unspecified)	0	10	0	0	0	0
CCN(CC)CCCNc1nc2ccccc2c2[nH]c3ccc(OC)cc3c12	0	0	77.8	-	-	-
C=CCn1c(SCC(=O)Nc2cccnc2Cl)nnc1-c1ccccc1F	0	0	0	0	0	0
COc1ccc(/C=C/C(=O)c2oc3ccc(F)cc3c2C)cc1	0	13	0	0	0	0
Cn1cccc1-c1nc2ccc(NC(=O)c3ccco3)cc2[nH]1	0	0	0	0	0	0
Cc1ccc(NC(=O)CN2C(=O)S/C(=C/c3ccc(-c4cc(C(=O)O)ccc4C)o3)C2=O)cc1C	0	0	0	0	0	0
COc1cccc(/C=N/NC(=O)c2[nH]nc3c2CCc2ccccc2-3)c1	0	26	-	0	0	0
COc1ccc(/C=C2\SC(=S)NC2=O)cc1OS(=O)(=O)c1ccc(NC(C)=O)cc1	0	18	0	-	-	-
CC(=O)Nc1cccc(NC(=O)CSc2ccc(-c3ccccn3)nn2)c1	0	0	0	0	0	0
COc1cc(/C=C2/C(=N)N3C=CSC3=NC2=O)ccc1OCCCOc1ccccc1C	0	17.8	0	0	0	0
Cn1c(O)c(C=NCCCCCC(=O)O)c(=O)n(C)c1=O	0	0	0	-	-	-
O=S(=O)(c1ccc(F)cc1F)N1CCN(CCO)CC1	0	12.6	0	-	-	-
Cc1ccc(NC(=O)Cn2nnc(C(=O)NCc3cccs3)c2N)cc1Cl	0	16.3	0	0	0	0
O=C(Nc1ccc2c(c1)OCO2)N1CCN(c2ccccc2Cl)CC1	0	27.4	0	0	0	0
SMILES	Rpn11 block	GRIN3A LBD mod	dFosB activator	TPT1 inh	ZTA DNA inh	EBNA-1 inhibitor
CCN(CC)CCNc1ccc(C)c2sc3ccc(O)cc3c(=O)c12	0	0	41.0	-	-	-
CC(C)(C)n1nnnc1C(c1ccc(Cl)cc1)N1CCCc2ccccc21 (stereo unspecified)	0	0	0	0	0	0
CC(C)CNC(=O)NC(=O)COC(=O)c1cccc(NS(=O)(=O)c2ccc(F)c(F)c2)c1	0	0	0	0	0	0
O=c1cc(CO)oc2ccccc12	0	0	0	-	-	-
CCOC(=O)c1c(NC(C)=O)sc2c1CCN(Cc1ccccc1)C2	0	0	0	0	0	0
COc1cccc(/C=N\NC(=O)c2ccc(Cn3cc(Br)c([N+](=O)[O-])n3)o2)c1O	0	0	24	0	0	0
O=[N+]([O-])c1cc(Cl)cc2c1nc(NCCO)c1ccccc12	0	13.2	0	0	0	0
O=C(O)c1sc2cc(C(F)(F)F)cnc2c1-c1cccs1	0	0	0	0	0	0
